Shown are actives, neighbours in structure and some others; about 19% of the full set was active somewhere.
HT1080 IDH1KD tx – kills HT-1080 cells with IDH1 knockdown | Potency, µM (titrated, usually from 46.1 µM), without a hit: at the highest dose activity, negative = toxicity, usual class: cytotoxic | hit rate 2% among 360,000 | HT-1080 IDH1 knockdown viability, ATP luminescence, 48 h;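 further: potency means the concentration at half of the fitted maximal effect; 0% = DMSO wells and -100% = cell-free medium wells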
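Assay cells: HT-1080 with IDH1 knockdown, 750 per well, RPMI/5% FBS. Exposure: 48 h at 37 °C following 2 h pre-incubation. Read: CellTiter-Glo luminescence; fitted concentration-response, curve class assigned.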
DT40 TDP1 CPT – growth inhibition of DT40 Tdp1-/-;hTDP1 cells with camptothecin (screen for TDP1 inhibitors); chicken DT40 Tdp1-/-;hTDP1 cells + 20 nM CPT, ATP luminescence, 48 h; Potency, µM (series often up to 46.2 µM), without a hit: at the top dose activity change, negative = growth inhibition, hits mostly inhibitors; hit rate 12% among 420,000; further: potency means the concentration at half of the fitted maximal effect; nearly all actives have a fitted effect of over 55% in size
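Chicken DT40 Tdp1-/- cells stably complemented with human TDP1 were seeded at 400 cells/well in medium containing 20 nM camptothecin, exposed to pin-transferred compounds, and grown at 37 °C for at least 48 hr. Viability was read as ATP luminescence.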
IL1B secr inh – blocks inflammasome-driven IL-1 beta release; THP-1 LPS/ATP IL-1B secretion, AlphaLISA, 16 h; hits give low values; activity change, % at 57.5 µM; hit rate 4.7% among 360,000; in the data active means activity change below about -50%; inconclusive means mostly about -30% to -49%
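Secreted IL-1B measured by AlphaLISA bead assay after 16 h compound exposure of THP-1 cells; compounds (final up to 57.5 uM) added 1 h before LPS (250 ng/mL) and ATP (1.25 mM) stimulation; lower signal means less secretion.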
HT1080NT lethal – kills 2HG-producing HT-1080-NT fibrosarcoma cells | HT-1080-NT fibrosarcoma viability, CellTiter-Glo ATP luminescence, 48 h | Potency, µM (top dose mostly 46.1 µM), for the others: at the highest dose activity, negative = less viability, hits mostly cytotoxic | hit rate 1.6% among 360,000;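 further: NT is the 2HG producing partner of a matched IDH1 knockdown line; potency means the concentration at half of the fitted maximal effect; 0% = DMSO-treated cells and -100% = media-only wells without cells; nearly all actives have a fitted effect of over 55% in size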
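Luminescent CellTiter-Glo readout after 48 hours of compound exposure at 37 degrees C defined viability of HT-1080-NT cells. Activity was normalized to DMSO wells and cell-free media wells; concentration-response curves were fitted and assigned curve classes.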
uPA generation – blocks generation of uPA at the cell surface; cell surface uPA generation assay, qHTS; Potency, µM (highest dose often 38.3 µM), without a hit: at the top dose activity change, negative = inhibition, most hits filed as inhibitors; hit rate 0.31% among 330,000; active means well fitted inhibition curve with a large enough effect; inconclusive means small, poorly fitted or top-dose-only effect; inactive means no such curve, though single readings can be large or run the other way; tested in mouse RAW 264.7 cells; further: potency means the concentration at half of the fitted maximal effect; nearly all actives have a fitted effect of over 55% in size
TDP1 cell noCPT – qHTS for Inhibitors of human tyrosyl-DNA phosphodiesterase 1 (TDP1): qHTS in cells in absence of CPT; DT40 Tdp1-/- hTDP1 cells, no CPT, ATP luminescence, 48 h; Potency, µM (top dose mostly 46.2 µM), without a hit: top-dose activity change, negative = growth inhibition, actives largely listed as inhibitors; hit rate 15% among 420,000; AID 686978, 2013; further: potency means the concentration at half of the fitted maximal effect; nearly all actives have a fitted effect of over 55% in size
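DT40 Tdp1-/-;hTDP1 cells, no CPT (DMSO vehicle only), 400 cells/well; compounds pin-transferred; ≥48 hr, 37 °C; CellTiter-Glo 30 min RT dark, luminescence read.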
An asterisk follows results filed as active; ? = inconclusive; . = no result given; [ ] = dose if it differs, or a comment. Unless noted, the call rests on the fitted dose curve; in most records, active means well fitted curve in the direction sought with a large enough effect; inconclusive means small, poorly fitted or top-dose-only effect, or another doubt; inactive means no such curve, though single readings can be large; an effect the other way counts as inactive or inconclusive. Unless noted, on the % scale 0 is the no-effect control and ±100 the full control effect.

SMILES | HT1080 IDH1KD tx | DT40 TDP1 CPT | IL1B secr inh | HT1080NT lethal | uPA generation | TDP1 cell noCPT
CCc1ccc(NC(=O)C2CCCN(c3nn4cc(-c5ccc(OC)cc5)nc4s3)C2)cc1 (stereo not drawn) | . | ? | . | . | . | 13µM*
O=c1[nH]ncc(N2CCN(Cc3ccccc3)CC2)c1Cl | 27% | 7% | 5 | 6% | 0% | -25%
CCOc1ccc(CCNC(=O)CSc2nc3ccccc3nc2Cc2ccc(C)cc2)cc1OCC | . | -29% | . | . | . | -21%
COc1ccc2[nH]c3c(c2c1)CCN1C(=O)C(CC(=O)NCC24CC5CC(CC(C5)C2)C4)C[C@H](C(=O)N2CCCCC2)[C@@]31C (stereo partly drawn) | 9% | ? | -64* | 2% | ? | 18µM*
CC(C)C(c1nnnn1C(C)(C)C)N1CCN(c2cccc(Cl)c2)CC1 (stereo not drawn) | -7% | 18µM* | 9 | -3% | 6% | 13µM*
COc1cc(-c2cc(C(=O)Nc3ccc(S(=O)(=O)Nc4ncccn4)cc3)c3ccccc3n2)cc(OC)c1OC | -27% | ? | 10 | -16% | -1% | ?
CCOc1ccccc1NC(=O)NC(C)c1ccncc1 (stereo not drawn) | 3% | -3% | 19 | 4% | 6% | -1%
COc1cc(/C=c2\sc3n(c2=O)C(c2ccccc2)C(c2ccccc2)=NN=3)ccc1O (stereo not drawn) | -27% | ? | ? | -19% | 3% | 15µM*
COC(=O)c1sccc1S(=O)(=O)Nc1ccc(N2CCCCC2)cc1 | -13% | ? | -7 | -11% | -2% | 16µM*
O=C(CN1CCCC1)Nc1ccccc1Sc1ccc(Cl)cc1 | -4% | -24% | -11 | -3% | 16% | ?
Cc1ccc(F)cc1C(=O)N1CCCCC1c1cc(C(=O)Nc2ccccc2)no1 (stereo not drawn) | 12% | ? | 0 | 23% | . | ?
COc1ccc(Cl)cc1NC(=O)CN(C)CC(=O)Nc1ccc(C)cc1Br | -12% | -7% | -67* | -4% | -1% | ?
Cc1nn(-c2ccccc2)c(C)c1NC(=O)COc1ccccc1C#N | 6% | ? | 18 | -2% | . | -25%
O=C(CSc1ccccc1)NC1CC1 | 0% | -2% | 3 | -1% | . | 0%
CN1CCN(c2ccc(-c3cc(NC=O)c4ncc(-c5ccc(F)c(Cl)c5)n4c3)cc2)CC1 | ? | 12µM* | 82 | ? | . | 16µM*
O=C(c1ccccc1Br)N(Cc1ccccc1)c1ccccc1 | -9% | 21µM* | -57* | -10% | 2% | 12µM*
CCc1ccc(C(C)NC(=O)C2(C)CC2(Br)Br)cc1 (stereo not drawn) | -14% | -9% | -61* | 0% | 1% | -26%
CNc1nc(NCc2cccc(OC)c2)c2sccc2n1 | ? | 7.3µM* | 50 | -20% | . | 10µM*
C[C@@H](C[C@@H](O)[C@H](O)C(C)(C)O)[C@@H]1CC[C@]2(C)C3=CC[C@H]4C(C)(C)C(=O)CC[C@]4(C)[C@H]3CC[C@@]12C | 4% | 7.3µM* | -53* | 1% | -17% | 6.5µM*
CC1C/C(=C/c2cccn2C)C(=O)/C(=C/c2cccn2C)C1 (stereo not drawn) | ? | 23µM* | -17 | ? | -11% | 23µM*
CCOc1ccc(NC(=O)c2cnn3c2NC(C)=C(C(=O)Nc2ccc(Cl)cc2)C3c2ccc(OC)c(OC)c2)cc1 (stereo not drawn) | . | 23µM* | . | . | . | 10µM*
Cc1ccc(NC2=C/C(=N/S(=O)(=O)c3cccs3)c3ccccc3C2=O)cc1C | 0% | ? | 0 | -1% | -5% | 7.3µM*
O=C1CN(C(=O)COc2ccc(Br)cc2)c2ccccc2N1 | 2% | -2% | -11 | -1% | 1% | -11%
CC(=O)Nc1ccc(S(=O)(=O)N2CCN(c3cnn(C)c(=O)c3Cl)CC2)cc1 | 20% | -2% | -12 | 7% | 0% | ?
N#Cc1ccc(C(=O)N2CCCCC2c2cc(C(=O)Nc3cccc(C#N)c3)no2)cc1 (stereo not drawn) | 3% | ? | -30 | 14% | . | ?
COc1ccc(CN2CCOc3ccc(C(O)c4cccnc4)cc3C2)c(OC)c1OC (stereo not drawn) | . | -9%[9.04 µM] | . | . | . | -29%
